The source of these data is PubChem BioAssay (NCI).

This is part of a sample that, as a whole, favours compounds with a hit. Of some 79,000 tested, about 15% had one in any assay. A number with no mark means an inactive call. Activity calls are given as the source filed them. Rule as the data show it: active = growth inhibition above about 70%; inactive = the rest.

This experiment is described as follows: NCI Yeast Anticancer Drug Screen. Data for the wt1 strain (AID 149).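 Also: 0% = growth of vehicle-treated wt1 cultures.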 The following applies: S. cerevisiae wt1 strain (SPY 50644) growth inhibition, active compounds read high. As for the experimental part:
Growth inhibition of yeast strains with defined genetic alterations is measured as a screen for potential anti-cancer activity. Selected strains with alterations in DNA damage repair or cell cycle control were exposed to compounds and growth inhibition was measured relative to vehicle treated controls. The strain used in this assay is wt1

As for `N=C1N=Nc2nc(C3(c4nc5n(c4O)C(=N)N=N5)Cc4ccccc4C3=O)c(O)n21` (stereo not given), the growth inhibition (at 1.2 µM) was 3%; the growth inhibition (at 3.7 µM) is 7%; the growth inhibition (at 11.0 µM) was 11%; the growth inhibition (at 33.0 µM) is 23%; the growth inhibition (at 100.0 µM) was 67%.

With `O=C1OC(C2=CC(=O)c3ccccc3C2=O)C(Cl)=C1Cl` (stereo not given), the growth inhibition runs as follows: (at 1.2 µM) 1%; (at 3.7 µM) 9%; (at 11.0 µM) 9%; (at 33.0 µM) 14%; (at 100.0 µM) 28%.

For `COC(=O)C1(C)CCc2c(ccc3ccccc23)C1=O` (stereo not given), the growth inhibition by setting is: (at 1.2 µM) 0%; (at 3.7 µM) -2%; (at 11.0 µM) -3%; (at 33.0 µM) -2%; (at 100.0 µM) -13%.

With `O=C1Nc2ccccc2/C1=C/c1ccccc1`, the growth inhibition was -1% (at 1.2 µM); -2% (at 3.7 µM); 0% (at 11.0 µM); 6% (at 33.0 µM); 34% (at 100.0 µM).

`CCOc1ccc(NC(=O)C2=C(C)NC(C)=C(C(=O)Nc3ccc(OCC)cc3)C2c2cccc([N+](=O)[O-])c2)cc1`: the growth inhibition is 1% (at 1.2 µM); -3% (at 3.7 µM); -5% (at 11.0 µM); -28% (at 33.0 µM); 79% (active) (at 100.0 µM).

Consider `O=[N+]([O-])c1cccc2nc3ccccc3c(NCCC[N+]3([O-])CCCCC3)c12`, for which the growth inhibition is, setting by setting: (at 1.2 µM) 1%; (at 3.7 µM) 2%; (at 11.0 µM) 4%; (at 33.0 µM) 15%; (at 100.0 µM) 46%.

Consider `CC1=C(SCc2ccccc2)C(=O)c2ccccc2C1=O`, for which the growth inhibition was -15% (at 1.2 µM); -15% (at 3.7 µM); -7% (at 11.0 µM); 64% (at 33.0 µM); 91% (active) (at 100.0 µM).

For `CCOC(=O)c1ccc(NC(=O)O/N=C(/Cl)C(C)C)cc1`, the growth inhibition runs as follows: (at 1.2 µM) -1%; (at 3.7 µM) -6%; (at 11.0 µM) -11%; (at 33.0 µM) -14%; (at 100.0 µM) 97% (active).
